Data taken from PubChem BioAssay (NCATS).
Where “and” joins values, the source holds several entries; their conditions need not be identical. Equal values may be shown once. Inconclusive results are not listed. Calls of active or inactive are those of the source. Unless noted, calls follow the shape of the full dose curve.

What was measured:
[1] = target: Voltage-gated inwardly rectifying potassium channel KCNH2 (Homo sapiens) (UniProt Q12809); experiment: qHTS Assay for Small Molecule Inhibitors of the Human hERG Channel Activity (AID 588834; active = well fitted curve in the direction sought with a large enough effect; an effect the other way counts as inactive or inconclusive;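 also: top concentration of the series differs between compounds; lower thallium flux fluorescence means stronger hERG block; nearly all actives have a fitted effect of over 50% in size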)
Sequence of Voltage-gated inwardly rectifying potassium channel KCNH2 (Homo sapiens) (Q12809 whole entry, looked up): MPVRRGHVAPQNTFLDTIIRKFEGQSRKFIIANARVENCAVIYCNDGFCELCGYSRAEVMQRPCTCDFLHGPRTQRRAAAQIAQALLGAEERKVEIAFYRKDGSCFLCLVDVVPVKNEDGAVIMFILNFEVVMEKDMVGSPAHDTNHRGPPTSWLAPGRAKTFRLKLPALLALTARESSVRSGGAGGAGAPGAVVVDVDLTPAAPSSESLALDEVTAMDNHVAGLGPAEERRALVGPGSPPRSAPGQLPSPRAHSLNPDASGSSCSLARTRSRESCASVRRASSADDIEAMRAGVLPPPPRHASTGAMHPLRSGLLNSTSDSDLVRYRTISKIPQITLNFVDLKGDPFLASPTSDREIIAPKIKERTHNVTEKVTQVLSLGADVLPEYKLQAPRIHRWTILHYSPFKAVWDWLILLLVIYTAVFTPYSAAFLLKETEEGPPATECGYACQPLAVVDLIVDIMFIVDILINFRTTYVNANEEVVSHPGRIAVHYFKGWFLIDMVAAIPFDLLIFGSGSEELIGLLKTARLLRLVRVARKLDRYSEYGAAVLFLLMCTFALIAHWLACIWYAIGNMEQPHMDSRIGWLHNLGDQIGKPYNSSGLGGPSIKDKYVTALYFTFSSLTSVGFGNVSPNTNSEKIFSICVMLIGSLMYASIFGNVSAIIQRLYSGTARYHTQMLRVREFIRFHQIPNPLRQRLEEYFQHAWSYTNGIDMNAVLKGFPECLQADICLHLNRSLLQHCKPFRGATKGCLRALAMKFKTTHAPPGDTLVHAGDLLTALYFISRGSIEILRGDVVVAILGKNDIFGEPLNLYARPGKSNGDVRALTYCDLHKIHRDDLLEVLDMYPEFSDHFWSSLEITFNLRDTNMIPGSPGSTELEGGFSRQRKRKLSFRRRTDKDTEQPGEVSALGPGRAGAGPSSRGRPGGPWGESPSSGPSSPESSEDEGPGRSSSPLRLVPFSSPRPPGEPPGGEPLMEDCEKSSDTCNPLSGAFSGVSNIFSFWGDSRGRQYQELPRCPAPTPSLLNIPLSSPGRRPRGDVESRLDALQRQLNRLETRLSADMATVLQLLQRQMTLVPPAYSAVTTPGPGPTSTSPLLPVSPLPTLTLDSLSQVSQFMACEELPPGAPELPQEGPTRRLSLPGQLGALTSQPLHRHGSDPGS
How it was run: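 Concentration-response qHTS measuring drop in thallium-sensitive dye signal. U2OS cells carrying BacMam hERG; compound exposure ~10 min, then stimulation buffer and 2 min read at 1 sec intervals.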

[2] = qHTS assay for small molecule agonists of the antioxidant response element (ARE) signaling pathway (AID 651741; active = well fitted activation curve with a large enough effect in the signal ratio; the % refers to the signal ratio; also: potency is read from the fitted curve at half-maximal effect)
How it was run: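 HepG2 ARE-bla cells plated at 2,000 cells/well and incubated 5 h at 37 C/5% CO2 received 23 nL compound in DMSO. After 16 h at 37 C, LiveBLAzer B/G FRET substrate was applied for 2 h at room temperature and fluorescence read.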

[3] = qHTS assay for small molecule activators of the p53 signaling pathway (AID 651743; active = well fitted activation curve with a large enough effect in the signal ratio, not every such curve was filed as active; the % refers to the signal ratio; also: potency is read from the fitted curve at half-maximal effect); conditions: HCT-116 p53RE-bla, beta-lactamase FRET ratio, 16 h; activation: stronger effect = higher value
How it was run: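 HCT-116 p53RE-bla, 4,000 cells/well; 5 h settle; cpd/DMSO 16 h, 37 C; LiveBLAzer B/G 2 h RT; fluorescence intensity.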

[4] = qHTS assay for small molecule disruptors of the mitochondrial membrane potential - 1 hr assay (AID 651754); also: potency is read from the fitted curve at half-maximal effect; nearly all actives have a fitted effect of over 35% in size
How it was run: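 HepG2 cells, attached overnight at 37C, were exposed to compound or DMSO vehicle for 1 hr at 37C, 5% CO2, then stained with Mito-MPS dye for 30 min. Red aggregate versus green monomer fluorescence reports membrane potential.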

[5] = qHTS assay for small molecule disruptors of the mitochondrial membrane potential - 5 hr assay (AID 651755); also: potency is read from the fitted curve at half-maximal effect; nearly all actives have a fitted effect of over 40% in size
How it was run: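 HepG2 cells (2,000/well), attached overnight, exposed to compound 5 hr at 37C, then Mito-MPS dye 30 min. Fluorescence read for monomers (490/535 nm) and aggregates (540/590 nm).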

[6] = qHTS assay to identify small molecules that stimulate interleukin-8 (IL-8) secretion (AID 651758; active = well fitted activation curve with a large enough effect in the signal ratio; the % refers to the signal ratio; also: potency is read from the fitted curve at half-maximal effect)
How it was run: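 THP-1 cells (2000/well) exposed to compound 16 h at 37 C; secreted IL-8 then detected by HTRF with cryptate- and XL665-labelled anti-IL-8 antibody pair after 1-3 h at room temperature.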

[7] = qHTS assay for environmental chemicals that activate the Aryl hydrocarbon Receptor (AhR) signaling pathway (AID 651777; active = well fitted curve in the direction sought with a large enough effect; an effect the other way counts as inactive or inconclusive; also: potency is read from the fitted curve at half-maximal effect; nearly all actives have a fitted effect of over 15% in size); conditions: 1A2-DRE human hepatoma cells, luciferase, 24 h; activation: stronger effect = higher value
How it was run: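 AhR activation is scored as a rise in luciferase from a stable DRE–CYP1A2 promoter construct in human hepatoma cells. Treatment lasts 24 hr at 37 C; detection uses One-Glo after 30 min at room temperature.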

[8] = target: Nuclear receptor ROR-gamma (Homo sapiens) (UniProt P51449); experiment: qHTS assay for small molecule antagonists of the retinoid-related orphan receptor gamma (ROR-gamma) signaling pathway (AID 651802; active = well fitted curve in the direction sought with a large enough effect; an effect the other way counts as inactive or inconclusive; also: potency is read from the fitted curve at half-maximal effect; nearly all actives have a fitted effect of over 60% in size)
Sequence of Nuclear receptor ROR-gamma (Homo sapiens) (P51449 whole entry, looked up): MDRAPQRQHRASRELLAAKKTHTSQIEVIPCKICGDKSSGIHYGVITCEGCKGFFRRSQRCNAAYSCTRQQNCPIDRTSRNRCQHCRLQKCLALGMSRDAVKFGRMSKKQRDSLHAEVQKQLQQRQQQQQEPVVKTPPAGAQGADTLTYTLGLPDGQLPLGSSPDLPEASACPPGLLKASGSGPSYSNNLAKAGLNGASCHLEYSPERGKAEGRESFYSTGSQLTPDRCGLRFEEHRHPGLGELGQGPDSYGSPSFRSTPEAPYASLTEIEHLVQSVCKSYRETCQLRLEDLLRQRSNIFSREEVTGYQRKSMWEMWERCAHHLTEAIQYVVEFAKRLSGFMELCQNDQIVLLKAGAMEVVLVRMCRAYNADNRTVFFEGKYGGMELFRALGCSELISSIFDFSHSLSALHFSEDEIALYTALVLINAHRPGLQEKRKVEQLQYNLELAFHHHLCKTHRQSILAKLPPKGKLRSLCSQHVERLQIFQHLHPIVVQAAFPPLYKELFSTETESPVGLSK
How it was run: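 CHO cells carrying TET-inducible ROR-gamma and an ROR response element–luciferase reporter were exposed to compound, then induced with doxycycline. After 16hr at 37C, luminescence was read; lower signal indicates antagonism.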

[9] = target: Arylsulfatase A (Homo sapiens) (UniProt P15289); experiment: qHTS screen for enhancers of Arylsulfatase A (ASA1): LOPAC Validation Assay (AID 720538; active = well fitted curve in the direction sought with a large enough effect; an effect the other way counts as inactive or inconclusive)
Sequence of Arylsulfatase A (Homo sapiens) (P15289 whole entry, looked up): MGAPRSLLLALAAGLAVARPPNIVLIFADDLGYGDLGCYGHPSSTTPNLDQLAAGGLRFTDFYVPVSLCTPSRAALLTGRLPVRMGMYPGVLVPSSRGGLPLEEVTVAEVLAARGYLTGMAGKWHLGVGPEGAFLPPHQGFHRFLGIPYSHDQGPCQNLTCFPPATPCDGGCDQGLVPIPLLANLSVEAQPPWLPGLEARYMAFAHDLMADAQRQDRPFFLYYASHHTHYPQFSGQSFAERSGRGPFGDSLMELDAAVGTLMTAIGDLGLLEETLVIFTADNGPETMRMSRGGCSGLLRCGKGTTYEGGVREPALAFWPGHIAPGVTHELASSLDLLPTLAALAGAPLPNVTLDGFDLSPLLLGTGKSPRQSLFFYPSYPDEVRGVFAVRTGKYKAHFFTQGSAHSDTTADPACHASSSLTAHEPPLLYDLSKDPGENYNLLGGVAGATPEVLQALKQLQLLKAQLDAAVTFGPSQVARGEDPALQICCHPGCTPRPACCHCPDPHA
How it was run: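 Read-out: fluorescence at Ex=525/Em=598 nm after 1N NaOH final stop. Patient fibroblasts carrying ASA-I179S had 48h compound exposure, then 14h room-temperature pNCS hydrolysis (0.5mM final) in lysis buffer. Signal increase = enhanced activity.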

[10] = qHTS profiling of the MIPE4 collection as inhibitors of Plasmodium falciparum (3D7) proliferation (AID 743344; call rule not given here); conditions: P. falciparum 3D7 in erythrocytes, SYBR Green DNA fluorescence, 72 h; at 28.5 µM (top of the series) unless noted
How it was run: (§1)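 Erythrocytes infected with P. falciparum (0.3% parasitemia, 2.5% hematocrit) incubated with compounds 72 h at 37 C, 5% CO2. Lysis with saponin/Triton buffer containing SYBR Green I, overnight at room temperature in the dark; DNA fluorescence (485/535 nm) normalised to 0.29 uM artemisinin and DMSO.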

[11] = qHTS profiling of the MIPE4 collection as inhibitors of Plasmodium falciparum (DD2) proliferation (AID 743345; call rule not given here); conditions: P. falciparum Dd2 in erythrocytes, SYBR Green DNA, 72 h; at 28.5 µM (top of the series) unless noted
How it was run: as §1

[12] = qHTS profiling of the MIPE4 collection as inhibitors of Plasmodium falciparum (DD2) proliferation (Rep 2) (AID 743346; call rule not given here); conditions: P. falciparum Dd2 in erythrocytes, SYBR Green DNA, 72 h; at 28.5 µM (top of the series) unless noted
How it was run: as §1

[13] = qHTS for Inhibitors of the Functional Ribonucleoprotein Complex (vRNP) of Lassa (LASV) Arenavirus: LASV Primary Screen - GLuc reporter signal (AID 1347082; calls by dose curve; tested in HEK293 reporter line; also: nearly all actives have a fitted effect of over 60% in size)
[14] = qHTS for Inhibitors of the Functional Ribonucleoprotein Complex (vRNP) of Lassa (LASV) Arenavirus: Viability assay - alamar blue signal for LASV Primary Screen (AID 1347083; calls by dose curve; tested in HEK293 reporter line; also: nearly all actives have a fitted effect of over 80% in size)
[15] = qHTS for Inhibitors of the Functional Ribonucleoprotein Complex (vRNP) of Lymphocytic Choriomeningitis Arenaviruses (LCMV): Viability assay - alamar blue signal for LCMV Primary Screen (AID 1347085; calls by dose curve; tested in HEK293 reporter line; also: nearly all actives have a fitted effect of over 80% in size)
[16] = target: Nucleoprotein (Lymphocytic choriomeningitis virus (strain Armstrong)) (UniProt P09992); experiment: qHTS for Inhibitors of the Functional Ribonucleoprotein Complex (vRNP) of Lymphocytic Choriomeningitis Arenaviruses (LCMV): LCMV Primary Screen - GLuc reporter signal (AID 1347086); also: nearly all actives have a fitted effect of over 70% in size
Sequence of Nucleoprotein (Lymphocytic choriomeningitis virus (strain Armstrong)) (P09992 whole entry, looked up): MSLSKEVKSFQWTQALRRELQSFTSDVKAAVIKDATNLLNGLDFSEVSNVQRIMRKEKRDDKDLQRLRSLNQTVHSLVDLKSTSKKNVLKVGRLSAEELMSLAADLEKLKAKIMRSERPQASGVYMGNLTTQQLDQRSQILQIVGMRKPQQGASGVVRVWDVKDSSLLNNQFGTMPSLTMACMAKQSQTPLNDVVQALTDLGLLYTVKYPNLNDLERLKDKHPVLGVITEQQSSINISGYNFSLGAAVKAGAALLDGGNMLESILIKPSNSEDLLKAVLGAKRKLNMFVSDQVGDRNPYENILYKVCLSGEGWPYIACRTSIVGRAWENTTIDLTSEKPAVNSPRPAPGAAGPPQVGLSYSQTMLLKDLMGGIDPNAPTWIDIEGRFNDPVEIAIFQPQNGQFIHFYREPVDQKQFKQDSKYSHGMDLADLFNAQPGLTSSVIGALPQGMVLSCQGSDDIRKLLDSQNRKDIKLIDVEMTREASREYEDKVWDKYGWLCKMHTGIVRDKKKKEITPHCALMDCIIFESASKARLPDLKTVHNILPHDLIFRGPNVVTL

[17] = Cytotoxicity counterscreen for inhibitors of SARS-CoV-2 cell entry (AID 1645845); also: nearly all actives have a fitted effect of over 50% in size
How it was run: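 HEK293-ACE2 cells (Expi293F stably expressing human ACE2) seeded overnight, then compound for 1 h plus 48 h at 37C. Viability as ATP content by luminescence; normalized to wells with cells and media-only wells.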

[18] = Primary qHTS to identify inhibitors of SARS-CoV-2 cell entry (AID 1645846); conditions: activity change, negative = inhibition: at 57.1 µM (top of the series) unless noted; also: nearly all actives have a fitted effect of over 45% in size
How it was run: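 HEK293-ACE2 (Expi293F, stable hACE2), 1500 cells/well, o/n 37C; cpd 23 nL pin, 1 h; MLV-PP w/ SARS-CoV-2-S (Wuhan-Hu-1, Δ19 C-term); 48 h 37C; Bright-Glo luminescence; normalized vs S-PP and bald PP.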

CRL-7250 = normal cell line; experiment: qHTS assay to identify novel small-molecules to repurpose for Merkel cell carcinoma treatment (AID 1296009; active = well fitted curve in the direction sought with a large enough effect; an effect the other way counts as inactive or inconclusive; also: nearly all actives have a fitted effect of over 60% in size); conditions: MCC and control cell lines, CellTiter-Glo viability, 72 h; series mostly up to 92 µM
How it was run: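 Cells were incubated with compound for 72 hr at 37 degree celsius before CellTiter-Glo addition. Luminescence was normalized with no-cell wells as full cytotoxicity and DMSO as baseline.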

Cc1cc(O)c2c(c1)C(=O)c1cc(O)cc(O)c1C2=O
inactive: Potency [1] | Potency [9] | Potency [13] | Potency [14] | Potency [15] | Potency [16] | Potency [17] | Potency (CRL-7250)
3.76%: activity change, negative = inhibition [18]
active: Potency [2] 9.69 µM and 18.8 µM | Potency [3] 15.8 µM and 22.4 µM | Potency [4] 2.98 µM | Potency [5] 3.76 µM | Potency [6] 66.8 µM | Potency [7] 44.7 µM | Potency [8] 42.2 µM
66.9%: parasite growth, % of control (lower = inhibition) [12]
90.9%: parasite growth remaining, % of DMSO control (lower = more inhibition) [11]
76.8%: parasite growth, % of DMSO control [10]
